The values that follow come from PubChem BioAssay AID488890 (Southern Research Specialized Biocontainment Screening …, 2010).

Hit rate of the full screen: of about 320,000 compounds, about 1,300 (0.41%) were called active. Not shown: some 3% with an inconclusive outcome. No rule for the calls is given here. Not all results are given here. Results with a measured potency or affinity are listed apart.

This assay is described as follows: growth inhibition of non-replicating M. tuberculosis (AID 488890).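 Also: plate controls were DMSO cells for no effect and high antibiotic wells for full effect.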 As to conditions: Mycobacterium tuberculosis non-replicating, at 25 µM, stronger effect = higher value.
`NS(=O)(=O)c1ccc(CCNC(=O)c2cccc(S(=O)(=O)N3CCCC3)c2)cc1`: the inhibition is 17.3%.

For `S=c1[nH]nc(C2CCCCC2)n1/N=C/c1cccc(Br)c1`, the inhibition was -5.05%.

In the case of `O=C(c1ccco1)N1CCN(S(=O)(=O)c2ccc(Cl)cc2)CC1`, the inhibition is -7.62%.

With `COCCCNC(=O)Nc1ccc(F)cc1F`, the inhibition is -3.58%.

Turning to `NC(=O)COc1cc2oc(=O)c3c(c2cc1Cl)CCCC3`, the inhibition is -1.26%.

As to `CCN(CC)C(=O)c1sc(N)c(C(=O)OC(C)C)c1C`, the inhibition worked out at 29.4%.

For the molecule `O=C(O)C1CC=CCC1C(=O)c1ccccc1` (configuration not stated), the inhibition is -2.95%.

As for `O=c1cccccc1NN=C1CCCCCC1`, the inhibition turned out to be 15.8%.

On to `CCOC(=O)c1sc(NC(=O)CSc2n[nH]c(C)n2)nc1C`, for which the inhibition came to 23.3%.

`CC(=C/c1ccco1)/C=N/NC(=O)c1ccncc1`: the inhibition amounted to 52.5%.

On to `C/C(=N\Nc1nc(-c2ccccc2O)nc2ccccc12)c1ccccc1`, for which the inhibition amounted to 7.99%.

For `CC(C)CCC(C(=O)O)C(C)CC(=O)Nc1ccn(-c2ccccc2)n1` (configuration not stated), the inhibition was -10%.

As to `CSCCC(NC(=O)COc1ccccc1)C(=O)N(C)Cc1cccc(F)c1` (configuration not stated), the inhibition was determined as 23.5%.

For `CCN(CC)C(=O)COc1ccc2c(-c3ccccc3)cc(=O)oc2c1`, the inhibition is -10%.

As for `O=C(O)COc1ccc2c(-c3ccccc3)cc(=O)oc2c1`, the inhibition was -4.18%.

Consider `Cc1ccc(NC(=O)CN(C)C(=O)CSc2ccccc2F)cc1`, for which the inhibition was 1.97%.

For the molecule `COc1ccc(C(CNC(=O)c2c(C)nn(Cc3ccccc3)c2Cl)N2CCOCC2)cc1` (configuration not stated), the inhibition was 11.7%.

Consider `O=C(COc1ccccc1)NCC(=O)NC1CCCCC1`, for which the inhibition is 3.74%.

In the case of `O=C(COc1ccc(C(=O)c2ccccc2)cc1)NC1CCCCCC1`, the inhibition was 55.6%.

Consider `COc1ccc(OCCC(=O)OCC(=O)NC2CCCCCCC2)cc1`, for which the inhibition came out at 42.5%.

For `COc1ccc(OCCC(=O)OCC(=O)NC2CCCCC2)cc1`, the inhibition is 39.1%.

On to `CCOc1ccc(CCNC(=O)CCc2nnc3ccc(N4CCCCC4)nn23)cc1OCC`, for which the inhibition came out at 20.8%.

With `Cc1cccc[n+]1C1C(c2ccccc2)C(C#N)=C(C(=C=[N-])C#N)NC1(O)C1CC1` (configuration not stated), the inhibition was determined as 17.4%.

Consider `COC(=O)c1ccc(CN2CCN(C3CCCCC3)C(CCO)C2)cc1` (configuration not stated), for which the inhibition is -2.17%.

With `CCOC(=O)[C@@H]1[C@H]2COc3ccc(Br)cc3[C@H]2N2C(=O)N(c3ccc(C(F)(F)F)cc3)C(=O)[C@]12C`, the inhibition was 37.9%.

For `O=C(c1ccc(Cl)s1)N1CCCC1`, the inhibition was found to be 31%.

As for `O=C(c1ccc(Br)s1)N1CCCC1`, the inhibition is 46.3%.

For the molecule `Cc1ccc(NC(=O)CCC(=O)Nc2nnc(C3CCCCC3)s2)cc1`, the inhibition was -1.2%.

Consider `NC(=NCCc1ccccc1)NS(=O)(=O)c1ccc2ccccc2c1`, for which the inhibition was 51.5%.

Turning to `CCC(CO)N=CC1=C(O)C(C(=O)c2ccccc2)CCC1=O` (configuration not stated), the inhibition was found to be 4.93%.

`CC(=O)Nc1ccc(NC(=O)CSc2nnc(-c3cc4ccccc4o3)n2C)cc1`: the inhibition is -4.95%.

Consider `COc1cccc2nc3cc(C)c(C)cc3nc12`, for which the inhibition is 39.2%.

`COc1cc(C(=O)O)c2ccccc2n1`: the inhibition is -12.4%.

As to `CC(CNC(=O)CN1C(=O)C(=O)N(C2CCCC2)C1=O)c1ccccc1` (configuration not stated), the inhibition came to 21.6%.

For `O=C(O)C1=NN(c2ccccc2)C(=O)CC1`, the inhibition stood at 1.61%.

For the molecule `COc1cc(CNCCO)cc(Br)c1OCc1ccccc1`, the inhibition is 28.5%.

Take `CCOc1cc(CNCCO)cc(Br)c1OCc1cccs1`: the inhibition worked out at 73.5%.

Regarding `COc1cc(CNCCO)cc(Br)c1OCc1ccccc1Cl`, the inhibition is 79%.

On to `CCOc1cc(CNCCO)cc(Br)c1OCc1ccccc1`, for which the inhibition was found to be 75.9%.

Regarding `COCCNC(=O)COc1coc(CN2CCN(Cc3ccccc3)CC2)cc1=O`, the inhibition worked out at 0.19%.

Regarding `CCOc1ccc2oc(C(=O)NNC(=O)c3csc(N4CCOCC4)n3)c(C)c2c1`, the inhibition came to 75.8%.

Regarding `Cc1cccc(C(=O)NNC(=O)c2csc(N3CCOCC3)n2)c1C`, the inhibition was -2.47%.

Consider `CCN(N=Nc1cccc([N+](=O)[O-])c1)c1cccc([N+](=O)[O-])c1`, for which the inhibition is -3.89%.

On to `CC1(C)CC(=O)C(N=Nc2cccc([N+](=O)[O-])c2)=C(O)C1`, for which the inhibition is -5.61%.

In the case of `COCC(C)n1c(SCC(=O)N2CCOCC2)nc2ccccc2c1=O` (configuration not stated), the inhibition is 3.46%.

For the molecule `CCC(C)[C@H](NC(=O)[C@@H]1CSC2c3ccccc3C(=O)N21)C(=O)N1CCCCC1` (some centres not stated), the inhibition was found to be 12.4%.

Consider `Oc1ccc(-c2nnc(SCc3ccccc3)o2)cc1`, for which the inhibition was 77.5%.

For the molecule `CCSc1nnc(-c2ccncc2)o1`, the inhibition is 0.24%.

Consider `O=C(CSc1nnc(-c2ccncc2)o1)c1cccc([N+](=O)[O-])c1`, for which the inhibition came to 70.5%.

With `Cc1ccc(C(=O)CSc2nnc(-c3ccccc3)o2)cc1`, the inhibition was 64.9%.

Take `COc1ccc(-c2nnc(SCC#CCO)o2)cc1OC`: the inhibition worked out at 45.7%.

Turning to `O=C(CSc1nnc(-c2ccc(O)cc2)o1)Nc1ccccc1`, the inhibition was 63.5%.

In the case of `O=C(O)c1ccc(-c2nnc(-c3ccc([N+](=O)[O-])cc3)o2)cc1`, the inhibition was -2.79%.

On to `OCC#CCSc1nnc(-c2ccncc2)o1`, for which the inhibition was 23.9%.

As to `CCOCCCNC(=O)c1cc2c(s1)-c1ccccc1SC2`, the inhibition worked out at 9.76%.

In the case of `CC(=O)Nc1nccc(-c2cc(-c3ccccc3)no2)n1`, the inhibition was 2.66%.

For the molecule `COc1ccccc1N(CC(O)Cn1c2ccccc2c2ccccc21)S(=O)(=O)c1ccccc1` (configuration not stated), the inhibition was found to be 31.5%.

As for `Cc1ccccc1C(=O)NNC(=O)c1ccc2nc[nH]c2c1`, the inhibition amounted to 8.7%.

In the case of `COc1ccc(S(=O)(=O)Nc2cccc3c2O[C@H](CN(C)S(=O)(=O)c2ccc(Cl)cc2)[C@H](C)CN([C@H](C)CO)C3=O)cc1`, the inhibition is 51.4%.

With `O=c1c2ccccc2ncn1-c1ccc(Cl)c(Cl)c1`, the inhibition worked out at 1.67%.

Consider `COc1cc(Cl)cc(C=O)c1OCC(=O)O`, for which the inhibition amounted to 8.45%.

With `COc1ccc(CCNC(=O)C2CCCN2C(=O)Nc2ccc(Cl)cc2)cc1OC` (configuration not stated), the inhibition is 20.8%.

As to `C#CCSc1nnc(-c2sc3ccccc3c2Cl)o1`, the inhibition is 71.8%.

Take `Cc1ccc(CSc2nnc(-c3cccc4ccccc34)o2)cc1`: the inhibition was found to be 14.4%.

As to `Cc1ccccc1-c1nnc(SCC#N)o1`, the inhibition was found to be 15.7%.

On to `C=CCSc1nnc(-c2cccc3ccccc23)o1`, for which the inhibition came out at 5.5%.

With `C#CCSc1n[nH]c(=O)n1-c1cccc(C(F)(F)F)c1`, the inhibition came to 3.27%.

In the case of `O=C(N/N=C/c1c(O)n(-c2ccc(Cl)cn2)c(=O)c2ccccc12)C1CC1`, the inhibition turned out to be 6.8%.

Consider `O=C(CCNc1n[nH]c(=O)[nH]c1=O)N/N=C\c1cccc(OCc2ccccc2)c1`, for which the inhibition came to 10.7%.

Regarding `COc1cccc(NC(=O)CC(=O)c2ccc([N+](=O)[O-])cc2)c1`, the inhibition turned out to be 47%.

Regarding `COc1ccc(CCNC(=O)c2ccc(-c3ccc([N+](=O)[O-])cc3)o2)cc1OC`, the inhibition stood at 60.1%.

For `COc1cccc(NC(=O)c2ccccc2)c1`, the inhibition turned out to be 4.57%.

`COc1ccc(NC(=O)c2ccc(C(=O)c3ccccc3)o2)cc1`: the inhibition is -11.3%.

As to `COc1cccc(NC(=O)CNC(=O)c2ccc([N+](=O)[O-])cc2)c1`, the inhibition amounted to 12.4%.

`Cc1cc(NC(=O)c2ccc(Cn3cc([N+](=O)[O-])cn3)o2)no1`: the inhibition was 14.1%.

For the molecule `CC(=O)Nc1ccc(NC(=O)c2ccc(-c3ccc([N+](=O)[O-])cc3)o2)cc1`, the inhibition is 28.3%.

For the molecule `Cc1ccccc1NC(=O)c1ccc(Cn2cc([N+](=O)[O-])cn2)o1`, the inhibition was found to be 46.5%.

The inhibition is the change of the read-out against control, counted positive when it falls.
